This note sets out measurements from ChEMBL document CHEMBL3988442, “University of Dundee, Small-Polar-MMV Screening Library” (2021).

For some of these results: Measured potencies and affinities stand elsewhere.

Holding throughout (parameters): scale not given: direction of the effect not stated beside the values
Test [1] addresses Protein translocase subunit SecA (Escherichia coli (strain K12)) (UniProt P10408). Description: Assay to Identify E. coli SecA ATPase Inhibitors. Format: functional. As to conditions: 30 µM.
In test [2] the target is T1, Ubiquitin-activating enzyme e1, putative (Leishmania donovani (strain BPK282A1)) (UniProt E9BSI1).
T1 sequence (whole entry): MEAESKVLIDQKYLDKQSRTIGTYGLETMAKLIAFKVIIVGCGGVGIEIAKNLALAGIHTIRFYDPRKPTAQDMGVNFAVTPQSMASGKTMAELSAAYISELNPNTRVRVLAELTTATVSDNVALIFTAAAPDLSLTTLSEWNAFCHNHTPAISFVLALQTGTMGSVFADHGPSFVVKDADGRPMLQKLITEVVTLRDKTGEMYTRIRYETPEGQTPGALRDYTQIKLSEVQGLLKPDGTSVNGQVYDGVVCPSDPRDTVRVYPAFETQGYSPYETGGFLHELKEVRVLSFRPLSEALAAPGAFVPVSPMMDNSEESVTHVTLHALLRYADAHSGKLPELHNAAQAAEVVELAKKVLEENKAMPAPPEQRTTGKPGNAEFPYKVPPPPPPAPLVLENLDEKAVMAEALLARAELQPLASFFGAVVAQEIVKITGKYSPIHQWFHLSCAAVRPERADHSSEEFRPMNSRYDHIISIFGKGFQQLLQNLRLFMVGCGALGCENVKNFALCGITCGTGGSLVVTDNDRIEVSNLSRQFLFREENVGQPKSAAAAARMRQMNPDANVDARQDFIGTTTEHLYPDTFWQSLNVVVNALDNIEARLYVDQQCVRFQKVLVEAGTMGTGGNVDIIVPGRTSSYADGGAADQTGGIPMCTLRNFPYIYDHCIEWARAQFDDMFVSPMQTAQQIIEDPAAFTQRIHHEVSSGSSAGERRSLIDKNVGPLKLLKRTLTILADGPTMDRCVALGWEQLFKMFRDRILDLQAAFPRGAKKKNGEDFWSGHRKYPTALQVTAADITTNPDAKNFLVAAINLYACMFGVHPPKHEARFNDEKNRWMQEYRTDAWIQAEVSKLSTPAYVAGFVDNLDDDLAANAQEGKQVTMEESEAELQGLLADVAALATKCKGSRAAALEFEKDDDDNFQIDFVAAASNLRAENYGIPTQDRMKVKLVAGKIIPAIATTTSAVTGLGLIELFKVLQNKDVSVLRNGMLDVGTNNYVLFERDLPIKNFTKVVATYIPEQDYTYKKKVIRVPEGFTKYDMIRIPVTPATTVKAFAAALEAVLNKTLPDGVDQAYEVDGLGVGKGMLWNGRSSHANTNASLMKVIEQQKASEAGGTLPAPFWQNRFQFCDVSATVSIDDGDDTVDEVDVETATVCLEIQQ
Briefly: Leishmania donovani Ubiquitin Activating Enzyme (LdE1). Format: functional. As to conditions: 30 µM.

The target of test [3] is AMP-activated protein kinase, AMPK (Homo sapiens) (UniProt P54646+O43741+P54619+Q9UGJ0+Q9Y478+Q13131+Q9UGI9). Description: AMP-dependent Kinase enzyme assay. An in vitro enzyme assay that detects ADP turnover that is directly proportional to AMPK activity. This uses naive AMPK that is activated during the assay with MK-8722. As to conditions: 30 µM. In kind it is functional.

The target of test [4] is Sialic acid-binding Ig-like lectin 9 (Homo sapiens) (UniProt Q9Y336). Briefly: Hs-Siglec9 ALPHAscreen SOP 20170721. As to conditions: 10 µM.
Test [5] concerns Trypanosoma cruzi. Description: Trypanosoma cruzi phosphomannomutase and mannose-1-phosphate guanylyltransferase assay. Format: functional. The settings on record: 10 µM.
The target of test [6] is T2, Arginase-2, mitochondrial (Homo sapiens) (UniProt P78540).
T2 sequence (whole entry): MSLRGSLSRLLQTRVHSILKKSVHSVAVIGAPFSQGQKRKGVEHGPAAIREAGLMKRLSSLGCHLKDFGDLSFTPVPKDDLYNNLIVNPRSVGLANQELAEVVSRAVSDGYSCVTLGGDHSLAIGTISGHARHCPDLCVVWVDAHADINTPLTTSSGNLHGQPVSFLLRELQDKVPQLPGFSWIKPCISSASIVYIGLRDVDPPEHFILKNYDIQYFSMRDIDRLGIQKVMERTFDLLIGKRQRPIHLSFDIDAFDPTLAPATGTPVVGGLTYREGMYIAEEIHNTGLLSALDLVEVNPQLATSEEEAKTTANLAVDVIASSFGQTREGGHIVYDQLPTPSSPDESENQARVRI
Description: in vitro enzyme assay to detect the production of urea directly proportional to the activity of Arginase II. Note: in the data most compounds retested in dose-response had high values. As to conditions: 33.3 µM. Format: functional.

Test [7] has as its target T3, Proteasome subunit beta (Trypanosoma cruzi) (UniProt O96673).
T3 sequence (whole entry): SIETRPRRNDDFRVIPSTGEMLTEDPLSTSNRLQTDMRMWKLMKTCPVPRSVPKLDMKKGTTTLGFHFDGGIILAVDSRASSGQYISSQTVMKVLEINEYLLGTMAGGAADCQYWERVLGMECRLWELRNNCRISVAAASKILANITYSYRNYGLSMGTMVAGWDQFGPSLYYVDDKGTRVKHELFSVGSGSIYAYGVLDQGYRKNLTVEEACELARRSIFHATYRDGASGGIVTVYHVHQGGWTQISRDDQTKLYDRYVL
Briefly: Trypanosoma cruzi proteasome chymotrypsin-like activity (TcProtChymo) assay. Note: in the data most compounds retested in dose-response had high values. Format: functional. As to conditions: 9.37 µM.

The species entered for test [8] is Homo sapiens. Briefly: To identify inhibition of the IFN signalling (Jak-Stat) pathway via expression of an eGFP reporter gene under the control of an IFN-stimulated response element (ISRE) containing MxA promoter. In kind it is functional. As to conditions: 30 µM. (In general: In a reporter assay the amount or activity of a reporter protein is the signal.)
Test [9] has as its target T4, Tyrosyl-tRNA synthetase, putative (Trypanosoma cruzi (strain CL Brener)) (UniProt Q4DSP6).
T4 sequence (whole entry): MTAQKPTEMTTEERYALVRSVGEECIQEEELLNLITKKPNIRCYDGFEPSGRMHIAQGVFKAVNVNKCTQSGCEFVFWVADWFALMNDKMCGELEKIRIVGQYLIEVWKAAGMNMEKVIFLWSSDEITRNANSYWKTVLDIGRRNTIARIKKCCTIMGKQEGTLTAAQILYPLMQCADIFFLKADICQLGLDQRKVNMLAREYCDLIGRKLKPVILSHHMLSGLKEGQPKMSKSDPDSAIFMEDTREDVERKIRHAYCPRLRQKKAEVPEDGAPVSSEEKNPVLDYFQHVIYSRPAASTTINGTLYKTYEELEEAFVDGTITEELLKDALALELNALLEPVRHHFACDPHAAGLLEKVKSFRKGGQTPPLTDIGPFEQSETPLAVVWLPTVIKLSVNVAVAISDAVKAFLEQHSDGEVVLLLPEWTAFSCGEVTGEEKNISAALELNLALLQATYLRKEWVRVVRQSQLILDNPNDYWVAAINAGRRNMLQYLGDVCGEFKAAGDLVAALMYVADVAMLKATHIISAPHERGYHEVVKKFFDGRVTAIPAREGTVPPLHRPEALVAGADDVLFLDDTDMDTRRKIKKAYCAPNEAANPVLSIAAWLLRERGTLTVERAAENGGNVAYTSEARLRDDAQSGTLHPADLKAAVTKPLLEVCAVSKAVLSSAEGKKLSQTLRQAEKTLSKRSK
Description: Trypanosoma cruzi tyrosyl tRNA synthetase (TcYRS) _High Tyrosine SOP. Note: in the data most compounds retested in dose-response had high values. In kind it is functional. As to conditions: 30 µM.

Test [10] concerns the target T4, Tyrosyl-tRNA synthetase, putative (Trypanosoma cruzi (strain CL Brener)). Briefly: Trypanosoma cruzi tyrosyl tRNA synthetase (TcYRS) SOP. In kind it is functional. The settings on record: 30 µM.
Test [11] has as its target Chromo domain-containing protein 1 (Saccharomyces cerevisiae (strain ATCC 204508 / S288c) (Baker's yeast)) (UniProt P32657). Description: ScCHD-1 Enzyme Inhibition Assay. Note: in the data most compounds retested in dose-response had high values. Format: functional. As to conditions: 30 µM.

Chromo domain-containing protein 1 (Saccharomyces cerevisiae (strain ATCC 204508 / S288c) (Baker's yeast)), sequence (P32657 whole entry, the tested form may be a part): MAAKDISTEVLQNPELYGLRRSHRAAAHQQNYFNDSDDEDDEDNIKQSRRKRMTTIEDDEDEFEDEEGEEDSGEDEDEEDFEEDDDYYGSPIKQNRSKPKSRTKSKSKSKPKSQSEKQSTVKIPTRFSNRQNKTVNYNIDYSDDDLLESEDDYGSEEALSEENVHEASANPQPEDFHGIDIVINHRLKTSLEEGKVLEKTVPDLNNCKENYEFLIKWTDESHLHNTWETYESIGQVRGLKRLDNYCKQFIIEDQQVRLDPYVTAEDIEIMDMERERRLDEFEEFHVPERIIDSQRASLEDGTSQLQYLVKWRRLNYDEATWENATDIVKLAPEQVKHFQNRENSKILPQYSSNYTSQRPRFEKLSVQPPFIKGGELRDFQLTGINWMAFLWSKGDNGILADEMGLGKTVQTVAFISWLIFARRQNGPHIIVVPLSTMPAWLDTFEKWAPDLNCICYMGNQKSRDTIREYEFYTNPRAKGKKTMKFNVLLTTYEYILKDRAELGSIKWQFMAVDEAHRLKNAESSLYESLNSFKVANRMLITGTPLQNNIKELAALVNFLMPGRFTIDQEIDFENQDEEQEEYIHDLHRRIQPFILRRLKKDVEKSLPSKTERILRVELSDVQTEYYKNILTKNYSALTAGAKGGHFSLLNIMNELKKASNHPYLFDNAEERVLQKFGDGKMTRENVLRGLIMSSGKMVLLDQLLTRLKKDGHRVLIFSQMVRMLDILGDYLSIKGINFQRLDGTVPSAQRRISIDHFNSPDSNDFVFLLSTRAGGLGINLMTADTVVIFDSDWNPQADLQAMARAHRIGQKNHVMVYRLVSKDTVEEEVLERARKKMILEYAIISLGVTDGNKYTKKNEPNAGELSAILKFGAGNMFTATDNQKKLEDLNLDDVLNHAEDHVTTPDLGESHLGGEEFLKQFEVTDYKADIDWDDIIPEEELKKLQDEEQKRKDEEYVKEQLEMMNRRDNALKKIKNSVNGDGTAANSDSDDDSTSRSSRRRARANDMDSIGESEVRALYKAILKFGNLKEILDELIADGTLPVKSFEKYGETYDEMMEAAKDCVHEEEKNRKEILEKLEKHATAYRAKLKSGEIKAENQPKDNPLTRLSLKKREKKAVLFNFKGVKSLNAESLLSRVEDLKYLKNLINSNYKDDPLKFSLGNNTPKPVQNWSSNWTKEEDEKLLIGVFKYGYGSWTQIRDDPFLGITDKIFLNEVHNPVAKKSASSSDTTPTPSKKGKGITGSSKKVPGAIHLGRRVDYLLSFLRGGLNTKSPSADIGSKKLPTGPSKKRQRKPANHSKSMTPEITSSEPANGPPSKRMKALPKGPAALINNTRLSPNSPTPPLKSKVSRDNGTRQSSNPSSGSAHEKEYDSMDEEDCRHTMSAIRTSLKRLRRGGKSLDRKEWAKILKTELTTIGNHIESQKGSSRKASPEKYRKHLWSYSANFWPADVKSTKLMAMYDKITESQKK
Protein translocase subunit SecA (Escherichia coli (strain K12)), sequence (P10408 whole entry): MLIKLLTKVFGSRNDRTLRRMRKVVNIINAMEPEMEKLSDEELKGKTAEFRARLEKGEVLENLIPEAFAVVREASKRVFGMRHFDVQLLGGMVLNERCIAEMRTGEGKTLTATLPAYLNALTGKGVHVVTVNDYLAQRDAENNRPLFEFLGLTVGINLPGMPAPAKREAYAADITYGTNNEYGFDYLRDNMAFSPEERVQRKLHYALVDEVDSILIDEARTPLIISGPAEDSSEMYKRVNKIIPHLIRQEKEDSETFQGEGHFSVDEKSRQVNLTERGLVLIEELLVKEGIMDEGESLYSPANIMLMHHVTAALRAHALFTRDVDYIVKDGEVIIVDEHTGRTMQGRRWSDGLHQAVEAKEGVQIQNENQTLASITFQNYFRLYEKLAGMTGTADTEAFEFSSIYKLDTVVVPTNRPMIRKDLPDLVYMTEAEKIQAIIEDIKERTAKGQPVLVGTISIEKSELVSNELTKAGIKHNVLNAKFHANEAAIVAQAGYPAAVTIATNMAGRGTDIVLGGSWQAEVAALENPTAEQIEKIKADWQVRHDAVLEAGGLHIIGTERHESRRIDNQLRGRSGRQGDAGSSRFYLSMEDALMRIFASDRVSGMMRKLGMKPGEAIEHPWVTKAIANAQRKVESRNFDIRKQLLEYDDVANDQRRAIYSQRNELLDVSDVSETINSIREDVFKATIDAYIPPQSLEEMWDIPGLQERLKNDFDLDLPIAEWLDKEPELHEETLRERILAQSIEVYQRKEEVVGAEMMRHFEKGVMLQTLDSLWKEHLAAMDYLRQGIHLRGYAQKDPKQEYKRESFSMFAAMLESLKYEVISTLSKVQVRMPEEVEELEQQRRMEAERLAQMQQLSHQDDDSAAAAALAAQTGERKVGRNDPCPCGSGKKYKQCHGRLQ
Sialic acid-binding Ig-like lectin 9 (Homo sapiens), sequence (Q9Y336 whole entry): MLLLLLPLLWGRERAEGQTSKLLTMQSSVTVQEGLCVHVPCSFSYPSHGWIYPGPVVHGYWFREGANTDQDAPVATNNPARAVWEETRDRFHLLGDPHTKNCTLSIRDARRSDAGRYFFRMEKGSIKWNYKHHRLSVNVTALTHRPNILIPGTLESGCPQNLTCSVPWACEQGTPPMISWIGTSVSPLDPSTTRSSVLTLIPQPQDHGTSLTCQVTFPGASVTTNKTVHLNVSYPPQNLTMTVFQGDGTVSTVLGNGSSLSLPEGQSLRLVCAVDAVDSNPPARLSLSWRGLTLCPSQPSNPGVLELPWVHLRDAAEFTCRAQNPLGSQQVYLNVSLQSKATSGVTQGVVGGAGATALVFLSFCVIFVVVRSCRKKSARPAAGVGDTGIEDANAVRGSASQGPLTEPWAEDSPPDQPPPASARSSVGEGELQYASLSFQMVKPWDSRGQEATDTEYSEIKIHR

For the compound `COc1ccc(-c2nnc(SC(C)C(=O)NCC(C)C)[nH]2)c(OC)c1` (stereo unspecified), the Percent Effect was -3.62% in test [1]; 10.5% in test [2]; 2.87% in [3]; 6.11% in [4]; 1.27% in [5]; -3.55% in [6]. The Percent Effect was determined as 13.5% in test [7]; 91.3% in test [8]; 3.19% in test [9]; 18.2% in test [10]; 2.44% in test [11].
As to `CSC(C)(C)CNC(=O)NC1CCN(C)CC1`, the Percent Effect is -2.43% in [1]; 5.33% in test [2]; -2.46% in test [3]; 7.43% in test [4]; 3.21% in [5]; 15.6% in test [6]. For the same compound, the Percent Effect was 0% in test [7]; 21.1% in [8]; 4.92% in [9]; 6.17% in [10]; -2.97% in [11].
As for `COCCN1CCC2(CCN(Cc3nccs3)CC2)C1=O`, the Percent Effect in test [1] is -1.23%; in [2], -2.67%; in test [3], -1.24%; in test [4], 5.18%; in [5], -5.79%; in test [6], -11.7%. Further, the Percent Effect in [7] was 2.91%; in test [8] it was -7.71%; in test [9], 6.25%; in [10], 2.5%; in test [11] it was 0.122%.
On to `CCC1=N[C@@]2(CC[C@@H]3CN(CC4CC4)C[C@@H]32)C(=O)N1C`, for which the Percent Effect is -4.94% in [1]; 10.8% in test [2]; 1.5% in [3]; 0.724% in test [4]; -1.86% in [5]; 0.319% in test [6]. Besides, the Percent Effect in test [7] is 19.2%; in test [8], -28.1%; in test [9], 0%; in [10], 15.4%; in test [11], -3.77%.
In the case of `Cc1ccoc1-c1nnc(CNCC2CCCN2c2cccnn2)o1` (stereo unspecified), the Percent Effect in test [1] was -6.58%; in test [2] it was 0%; in [3], -0.825%; in test [4] it was 2.96%; in test [5] it was 1.98%; in test [6], -0.798%. Also, the Percent Effect in test [7] came out at 9.33%; in test [8], 6.87%; in test [9] it was 9.38%; in [10] it was 13.6%; in [11] it was 1.55%.
As for `CNc1nc(CNC(=O)Nc2ccccc2-c2noc(C)n2)cs1`, the Percent Effect in [1] was -1.81%; in [2] it was -2.63%; in test [3], -2.79%; in test [4] it was -0.349%; in test [5] it was -3.19%; in test [6], -1.92%. Besides, the Percent Effect in test [7] is 3.01%; in test [8], 17.1%; in [9], 1.47%; in [10], -4.88%; in [11], -4.83%.
For the compound `CCc1nc(NS(=O)(=O)c2ccc(C)cc2Cl)no1`, the Percent Effect is -5.01% in test [1]; -2.67% in test [2]; -2.5% in test [3]; 11.5% in test [4]; 4.19% in [5]; 1.56% in test [6]. Also, the Percent Effect in test [7] is -1.57%; in [8], -10.5%; in test [9] it was 2.73%; in test [10], 6.17%; in [11] it was -1.19%.
For `Cc1cc(N2CCC(N(C)C(=O)c3ccccc3)CC2)nc(C)n1`, the Percent Effect in [1] was -2.59%; in [2], 19.2%; in test [3] it was 2.37%; in test [4], 4.5%; in test [5], 5.09%; in test [6], 10.4%. Also, the Percent Effect is 11.4% in [7]; 29.3% in [8]; 7.53% in test [9]; 17.5% in [10]; -8.12% in [11].
For `Cc1cnn(CC2CCCCN2Cc2nc(-c3ccoc3)no2)c1` (stereo unspecified), the Percent Effect was -1.89% in test [1]; 16.2% in test [2]; -6.06% in test [3]; 4.87% in [4]; 5.19% in test [5]; -5.61% in [6]. Moreover, the Percent Effect in test [7] is 7.75%; in test [8] it was 21.5%; in test [9], 8.37%; in test [10] it was 23.5%; in [11], -6.74%.
As to `COCCC(=O)N1CCc2cc(Cl)cc(Cl)c2C1`, the Percent Effect in [1] is -3.86%; in test [2], -44.2%; in [3], 0.226%; in [4] it was 19.2%; in test [5], 1.87%; in test [6], 0%. In addition, the Percent Effect is 14% in test [7]; -16.1% in [8]; -3.23% in [9]; -1.24% in test [10]; 126% in test [11].
Take `O=C(COc1ccc2c(c1)CCC2)N1CCOCC1c1ncon1` (stereo unspecified): the Percent Effect in [1] is -2.91%; in test [2] it was 2.7%; in [3], -3.96%; in test [4], -4.39%; in [5], -4.62%; in test [6], 1.2%. In addition, the Percent Effect in [7] is -1.62%; in test [8], 13.6%; in [9], 4.43%; in [10], 6.17%; in [11], -2.72%.
